Measurements published in PubChem BioAssay AID1233 (SRMLSC, 2008).
Results with a measured potency or affinity are listed apart.

Target: HMG-CoA reductase [Enterococcus faecalis] (UniProt Q9FD70)
Experiment: class II HMG-CoA reductase inhibition potency – biochemical, Enterococcus faecalis, confirmation (AID 1233);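 also: 0% = full reaction carrier wells and 100% = background wells lacking mevalonate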
Details: purified E. faecalis HMGR, NADPH absorbance 340 nm kinetics; series mostly up to 100 µM; inhibition: at the top concentration;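 active = a dose-response curve fit returns a half-maximal inhibitory concentration, extrapolated values included; inactive = the fit returns no such concentration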

inhibition, inactive:
Cc1cc(-c2ccccc2)nc(SCC(=O)N2CCCC2)n1 0.13%
COc1ccc(-c2[nH]nc3c2C(c2ccsc2)C(C#N)=C(N)O3)cc1 (stereo not drawn) -0.58%
CC(=O)Oc1ccccc1-c1nc(C)nc(N(C)C(C)=O)n1 -1.06%
COc1cccc(NC(=O)c2ccc3snnc3c2)c1 -9.19%
CCc1nnc(NC(=O)CN2CCN(c3nc(-c4ccccc4)cs3)CC2)s1 -3.15%
Cc1c(NS(=O)(=O)c2ccc3c(c2)Cc2ccccc2-3)c(=O)n(-c2ccccc2)n1C -2.26%
CC(C)c1ccc(NC(=O)COC(=O)/C=C/c2cccc(Br)c2)cc1 -6.09%
CCN(CC)c1ccc(-c2n[nH]c(=S)n2-c2ccccc2C)cc1 -8.49%
O=C1CC(=O)N(Cc2ccco2)C(=S)N1 -2.11%
CC(C)CC(O)(CC(C)C)C(=O)NNc1ccccc1 -1.34%
CCc1ccc(NC(=O)CN(c2cccc(C)c2)S(C)(=O)=O)cc1 -1.92%
CCN(CC)S(=O)(=O)c1cccc(C(=O)Nc2cc(C)cc(C)c2)c1 2.33%
COc1ccccc1CNC(=O)C1CCCN(S(=O)(=O)c2c(C)[nH]c(=O)[nH]c2=O)C1 (stereo not drawn) -6.01%
Cc1ccc(OCC(O)CN2C(=O)NC(C)(C)C2=O)cc1 (stereo not drawn) -9.46%
O=C(Nc1cccc(S(=O)(=O)N2CCCCCC2)c1)c1ccc2ccccc2n1 -2.66%
CN(C)S(=O)(=O)N1CCN(S(=O)(=O)N2CCOCC2)CC1 -0.28%
COc1ccc(Nc2ccc(S(=O)(=O)N3CCCCC3)cc2[N+](=O)[O-])cc1 7.35%
CCN(CC)Cc1c(C(=O)N2CCc3ccccc3C2)nc2ccc(Cl)cn12 -7.8%
